The structures appear in SMILES notation. Values joined by “and” are separate entries in the source; they are usually repeats but may differ in a detail not shown here. Identical values can stand only once. About 2,600 (16%) of roughly 16,000 compounds were called active. Inconclusive results (about 20%) are left out. Only a sample is shown. Unmarked numbers belong to inactive results. Calls follow the shape of the dose curve; as a rule, active = well fitted curve in the direction sought with a large enough effect; inconclusive = small, poorly fitted or top-dose-only effect, or effect the other way; inactive = no such curve, though single readings can be large or run the other way.
% is scaled to controls: 0 for no effect and ±100 for the full control effect.

The target of the assay is Cytochrome P450 2D6 (Homo sapiens) (UniProt P10635). Kind of assay: Cytochrome panel assay with activity outcomes. The note with it: recombinant CYP, pro-luciferin dealkylation, luminescence, p450-cyp2d6; series mostly up to 57.1 µM; activity, negative = inhibition: at the top concentration.
Chain of Cytochrome P450 2D6 (Homo sapiens) (P10635 whole entry, looked up): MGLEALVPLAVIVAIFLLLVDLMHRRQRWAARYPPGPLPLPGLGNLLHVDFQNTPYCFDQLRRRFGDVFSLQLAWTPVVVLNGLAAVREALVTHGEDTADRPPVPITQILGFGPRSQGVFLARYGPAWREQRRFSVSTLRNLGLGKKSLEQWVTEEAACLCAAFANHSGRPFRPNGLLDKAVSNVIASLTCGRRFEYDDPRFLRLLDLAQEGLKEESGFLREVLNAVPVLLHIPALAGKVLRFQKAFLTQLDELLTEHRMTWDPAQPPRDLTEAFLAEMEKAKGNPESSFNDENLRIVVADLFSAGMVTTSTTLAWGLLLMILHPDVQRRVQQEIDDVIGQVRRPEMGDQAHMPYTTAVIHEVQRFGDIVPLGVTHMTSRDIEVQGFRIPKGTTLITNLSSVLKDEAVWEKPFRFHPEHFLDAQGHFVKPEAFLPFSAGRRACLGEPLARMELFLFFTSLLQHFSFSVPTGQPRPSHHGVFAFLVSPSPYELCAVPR
For `COc1ccc(-c2nc3cnc(OC)nc3n(-c3ccc(OC)cc3)c2=O)cc1`, the “activity, negative = inhibition” value was 5.64%. Take `CSc1ccc(NC(=O)NCCCN2CCN(c3ccccc3F)CC2)cc1`: the AC50 is 3.55 µM (active). Regarding `CC(C)C(=O)Nc1ccc(Sc2ccc(F)cc2)cc1`, the “activity, negative = inhibition” value is -18.6%.

`C/C(=N\N1CCN(C2c3ccccc3-c3ccccc32)CC1)c1ccncc1`: the AC50 is 0.178 µM (active). As to `CN1CCc2[nH]nc(-c3n[nH]c4c3CN(C)CC4)c2C1`, the activity, negative = inhibition is 11.7% [at 11.4 µM]. As to `C/C(=N\Nc1nnc(C)c(=O)[nH]1)C(=O)O`, the “activity, negative = inhibition” value is -0.0511%. Take `O=C1C2[C@@H](c3ccccc3)N[C@@H](c3ccccc3)C1[C@H](c1ccccc1)N[C@H]2c1ccccc1`: the activity, negative = inhibition is -8.91% [at 11.4 µM]. Take `COCCNc1nc(-c2ccccc2Cl)nc2ccccc12`: the “activity, negative = inhibition” value was 0.886%. The same measure, in the same setting: as for `Cc1nn(-c2ccc(Cl)cc2)c2sc(C(=O)c3c(N)n(C)c(=O)n(C)c3=O)cc12`, the figure is 22%. `COCCn1c(=O)c(-c2cn(C)c3ccccc23)nc2cnc(OCc3ccccc3)nc21`: the “activity, negative = inhibition” value is -5.75%.

Turning to `Cc1cccc(C2NC(=O)c3c(sc(C)c3C)N2)c1O` (configuration not stated), the “activity, negative = inhibition” value is -12.8%. Same read-out and setting: then `Brc1ccccc1OCCOCCOc1cccc2cccnc12`, with -2.81%; and `CCOc1ccc(-n2c(SCC(=O)Nc3ccccc3C)n[nH]c2=O)cc1`, with -12.1%. Same read-out and setting: then `COc1ccc(C2C(C(=O)N3CCN(C)CC3)c3ccccc3C(=O)N2C2CCCCC2)cc1` (configuration not stated), with -5.85%; and `CCCCC(=O)NC(=S)Nc1cccc(NC(=O)CC)c1`, with -10.2%. Turning to `Cc1cccc(CNc2ncncc2-c2ccccc2C)c1`, the AC50 is 3.98 µM (active).

As for `COCCCNC(=O)Cn1nc(-c2ccccc2OC)ccc1=O`, the “activity, negative = inhibition” value is 8.82%. For the compound `CCCCc1cc2ccccc2c(OCCN(C)C)n1`, the AC50 is 2 µM (active). As for `O=C(O)CCNc1ccccc1C(=O)O`, the “activity, negative = inhibition” value is 3.09% [at 11.4 µM]. The same measure, in the same setting: then `Cc1ccc(N=Nc2c(O)ccc3cc(S(=O)(=O)O)ccc23)cc1`, with 4.81% [at 11.4 µM]. In the case of `COCCCCC(=NOCCN)c1ccc(C(F)(F)F)cc1`, the AC50 is 3.98 µM (active).

Take `CSCCC(NC=C1C(=O)OC(C)(C)OC1=O)C(=O)O` (configuration not stated): the “activity, negative = inhibition” value was -5.1%. Same read-out and setting: as for `CC(NC(=O)OCc1ccccc1)C(=O)NCC1CCCO1` (configuration not stated), the figure is 13.2%; as for `COc1ccc(Cc2nc3ccc(S(=O)(=O)N4CCOCC4)cc3[nH]2)cc1OC`, -0.602%; as for `Cn1c(=O)c2[nH]c(CSCc3ccccc3)nc2n(C)c1=O`, -20.6% [at 11.4 µM]. Still for that read-out and setting: then `CC(=O)O[C@]1(C)N=NC2(CCCCC2)O1`, with -4.7% [at 11.4 µM]; and `CC(=O)N(CC(=O)O)c1ccccc1C(=O)O`, with 10.9%. Consider `CCCCNC(=S)NNC(=O)CCn1nc(C)c(Br)c1C`, for which the “activity, negative = inhibition” value is -1.01%. The same measure, in the same setting: then `CC[N+](CC)(CC)CCOc1cccc(OCC[N+](CC)(CC)CC)c1OCC[N+](CC)(CC)CC`, with 6.01% [at 25.6 µM]. In the case of `O=C(c1csnn1)N1CCC2(CC1)CN(Cc1cc(C(F)(F)F)cc(C(F)(F)F)c1)C2`, the AC50 is 12.6 µM (active). For `NC(N)=NC(N)=Nc1ccc(S(=O)(=O)O)cc1`, the activity, negative = inhibition was 3.23% [at 11.4 µM]. As to `O=C(O)CCSC1=NCCN1`, the activity, negative = inhibition was 15.4% [at 11.4 µM]. Turning to `COc1ccc(-n2cccc2C=O)cc1OC`, the “activity, negative = inhibition” value is 26%. Consider `NC(=NCc1ccccc1)NC(=O)c1nc(Cl)c(N)nc1N`, for which the AC50 was 15.8 µM (active) and 5.01 µM (active). For the compound `Cc1ccc(CNC(=O)CCc2c(C)nc3ncnn3c2C)cc1`, the “activity, negative = inhibition” value is -4.52%. On the same count and under the same terms, as for `COc1cccc(Nc2ncc3nc(CCc4ccccc4)c(=O)n(C4CC4)c3n2)c1`, the figure is -14.9%; as for `COCc1nnc(NC(=O)c2ccc(S(=O)(=O)N3CCCCCC3)cc2)o1`, 13.5%. Same read-out and setting: as for `CCC(C)(C)c1ccc(Oc2cccc(C(=O)O)c2)cc1`, the figure is 13.3% [at 11.4 µM].

For the compound `COC(=O)c1cc(=O)n(C2CC2)c(=NC2CC2)s1`, the “activity, negative = inhibition” value was -4.17%. As to `O=C(NN=C1c2ccccc2-c2ccccc21)c1ccccn1`, the “activity, negative = inhibition” value is -9.72%. On the same count and under the same terms, then `C[C@@]1(CCOCc2ccccc2)NC(=O)NC1=O`, with -5.74% [at 11.4 µM]. On the same count and under the same terms, then `Cc1nc2cnc(Oc3cccc(Cl)c3)nc2n(CCc2ccccc2)c1=O`, with -16.3%.

With `COC(=O)[C@@]1(Cc2ccc(F)cc2)[C@H]2c3cc(C(=O)N(C)C)n(Cc4c(CO)[nH]cc(C)c4=O)c3C[C@H]2CN1C(=O)c1ccccc1`, the AC50 was 15.8 µM (active).

For the compound `Cc1ccc(C(=O)Nc2ccc3nccnc3c2)cc1`, the “activity, negative = inhibition” value is -24.5%. In the case of `COc1ccc(-c2cc3ccccc3n2CC(O)CNCCO)cc1` (configuration not stated), the AC50 (in general, the midpoint of the concentration-response curve, whichever way the signal moves) is 0.562 µM (active). `COc1ccc(C(=O)NNC(=O)CSc2nnc(COc3ccc4ccccc4c3)n2C)cc1`: the “activity, negative = inhibition” value is -0.0652%. `Cc1ccccc1N(C(=O)Cc1cccs1)C(C(=O)NCC1CCCO1)c1cccnc1` (configuration not stated): the “activity, negative = inhibition” value is -14.2%. As to `Cc1ccc(C)c(S(=O)(=O)NC(CC(C)C)C(=O)O)c1` (configuration not stated), the “activity, negative = inhibition” value is 10.7%. Consider `Cc1cc(NC(=O)c2cccc(F)c2)no1`, for which the “activity, negative = inhibition” value was -5.34%.

Regarding `COc1ccc(Oc2ncc3ncc(=O)n(C[C@H]4CCCO4)c3n2)cc1`, the “activity, negative = inhibition” value is 4.88%.

`COC(=O)C/C=C\[C@@H](C)[C@@H](/C=N\O[C@@H](C)c1cc(-c2c(C)cc(C)cc2C)no1)OC`: the activity, negative = inhibition is -10.8% [at 11.4 µM]. On to `COc1ccccc1NC(=O)c1cnc2n(c1=O)CCS2`, for which the “activity, negative = inhibition” value was -6.14%.

(Values after PubChem BioAssay AID1851 (National Center for Advancing Translational Sciences (NCATS), 2009).)
